Records with an inconclusive call do not appear. The source made the active and inactive calls. Calls come from the whole dose curve; as a rule, active = well fitted inhibition curve with a large enough effect; inconclusive = small, poorly fitted or top-dose-only effect; inactive = flat fitted curve, though single readings scatter.
Each compound was assayed against Luciferin 4-monooxygenase (Photinus pyralis) (UniProt P08659) (assay: qHTS Assay for Inhibitors of Firefly Luciferase from the GSK Published Protein Kinase Inhibitor Set). Conditions: purified firefly luciferase, luminescence inhibition; series mostly up to 57.5 µM; activity change, negative = inhibition: at the top concentration.
Excerpt: FLuc (firefly luciferase) is the prototypical bioluminescent reporter gene from Photinus pyralis.[1] The enzyme catalyzes the oxidation luciferin via luciferin-AMP to produce light. FLuc is used in cell-based reporter gene-based assays for screening small molecule chemical libraries. However, small molecule luciferase inhibitors present in most large chemical libraries are often enriched in the output of high throughput screens using this reporter sometimes complicating interpretation and candidate selection.
RLuc is a bioluminescent reporter gene luciferase from Renilla reniformis, also known as the sea pansy. RLuc uses the luciferin substrate coelenterazine. RLuc is often used in combination with the nonhomologous luciferase FLuc (firefly luciferease) as a trasfection or pathway normalization control. Recently, non-homologous reporters have been described for high throughput screening 'coincidence' reporter gene strategies.
1. Fan F, Wood KV (2007) Bioluminescent assays for high-throughput screening. Assay Drug Dev Technol 5: 127-136.
2. Thorne N, Inglese J, Auld DS (2010) Illuminating insights into firefly luciferase and other bioluminescent reporters used in chemical biology. Chem Biol 17: 646-657.
3. […] Chem Biol 19: 1060-1072.
4. Michelini E, Cevenini L, Mezzanotte L, Coppa A, Roda A (2010) Cell-based assays: fuelling drug discovery. Anal Bioanal Chem 398: 227-238.
5. Cheng KC, Inglese J (2012) A coincidence reporter-gene system for high-throughput screening. Nat Methods 9: 937.
Biochemical firefly luciferase enzyme assay
NCGC Assay Protocol Summary:
Reagents: 50mM Tris acetate, pH 7.5; 10mM Mg acetate; 10uM D-luciferin (Sigma #L9504); 10uM ATP; 0.01% Tween-20; 0.05% BSA; 10nM P. pyralis luciferase (Sigma #L9506)
Control compounds used were two known firefly luciferase inhibitors (compounds (2) and (5) in Auld et al., 2010), and DMSO.
Three microliters containing firefly luciferase substrates in buffer (final concentrations: 50mM Tris acetate, pH 7.5, 10mM Mg acetate, 0.01% Tween-20, 0.05% BSA, 10uM D-luciferin, and 10uM ATP) are dispensed into each well of a Greiner white, solid-bottom 1536-well format plate using a flying reagent dispenser (FRD). These assay plates were then treated with 23nL of compound or DMSO using a Kalypsys pin tool, which allows for delivery of a 7-point interplate titration of each compound to the assay plates (quantitative HTS), with final compound concentrations ranging from approximately 60uM to 300pM. One microliter of firefly luciferase in 50mM Tris-acetate buffer was then delivered by FRD to each well for a final enzyme concentration of 10nM. Luciferase activity was then measured using an Envision plate reader (PerkinElmer), with an average incubation time of 5 min.
% is set by controls: 0 for no effect and ±100 for the full control effect; potency is the fitted concentration of half-maximal effect.

Chain of Luciferin 4-monooxygenase (Photinus pyralis) (P08659 whole entry, looked up): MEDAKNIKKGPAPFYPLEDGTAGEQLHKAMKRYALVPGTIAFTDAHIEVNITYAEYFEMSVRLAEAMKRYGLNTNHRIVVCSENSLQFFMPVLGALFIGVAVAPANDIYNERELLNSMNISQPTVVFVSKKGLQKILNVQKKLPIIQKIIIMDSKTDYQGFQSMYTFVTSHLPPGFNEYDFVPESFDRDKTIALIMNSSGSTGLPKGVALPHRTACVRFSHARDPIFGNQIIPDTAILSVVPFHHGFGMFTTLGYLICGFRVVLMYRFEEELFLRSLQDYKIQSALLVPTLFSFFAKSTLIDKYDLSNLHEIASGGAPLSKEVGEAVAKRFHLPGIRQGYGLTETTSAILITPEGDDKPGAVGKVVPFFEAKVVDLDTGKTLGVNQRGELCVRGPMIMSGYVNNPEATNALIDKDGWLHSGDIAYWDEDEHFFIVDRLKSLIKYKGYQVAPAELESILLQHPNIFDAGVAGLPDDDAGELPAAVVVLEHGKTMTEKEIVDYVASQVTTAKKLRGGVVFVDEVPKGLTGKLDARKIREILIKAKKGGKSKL

| Compound | activity change, negative = inhibition | Potency |
| --- | --- | --- |
| O=C(OC1CNC(C#Cc2cc3ncnc(Nc4ccc5c(ccn5Cc5cc(F)ccc5F)c4)c3s2)C1)N1CCOCC1 (stereo not given) | -6.86% (inactive) | – |
| CCN(CC)S(=O)(=O)c1ccc(OC)c(Nc2ncc(-c3ccccc3)o2)c1 | 0.125% (inactive) | – |
| O=C1NC(=O)C(c2cccc([N+](=O)[O-])c2)=C1Nc1cc(Cl)c(O)c(Cl)c1 | -10.5% (inactive) | – |
| Cc1cc(Cl)cc2c(N=Nc3ccc(S(N)(=O)=O)cc3)c(O)[nH]c12 | 2.74% (inactive) | – |
| CCNC(=O)OC1CNC(C#Cc2cc3ncnc(Nc4ccc(OCc5cccc(F)c5)c(Cl)c4)c3s2)C1 (stereo not given) | -14.8% (inactive) | – |
| CC(=O)Nc1cccc(C#Cc2cncnc2Nc2ccc(OCc3cccc(F)c3)c(Cl)c2)c1 | -10.2% (inactive) | – |
| Fc1ccc(-c2nn3ccccc3c2-c2ccncc2)cc1 | – | 1160 nM (active) |
| CCn1c(-c2nonc2N)nc2cnc(Oc3cccc(NC(=O)c4ccc(OCCN5CCOCC5)cc4)c3)cc21 | -9.42% (inactive) | – |
| NC(=O)c1cc(-c2ccc(F)cc2)cc(-c2ccncc2)c1N | 0.778% (inactive) | – |
| COc1cc2ncnc(Nc3ccc4c(cnn4Cc4ccccc4)c3)c2cc1OC | -4.23% (inactive) | – |
| Fc1ccc(-c2cc(-c3cn[nH]c3-c3ccccn3)ccn2)cc1 | -9.65% (inactive) | – |
| COc1ccc(-c2coc3ncnc(N)c23)cc1 | 0.905% (inactive) | – |
| CC1=C(C(=O)Nc2cc(Cl)c3[nH]ncc3c2)C(c2ccc(C(F)(F)F)cc2)CC(=O)N1 (stereo not given) | 7.74% (inactive) | – |
| Nc1nc(-c2ccc(F)cc2)c(-c2ccc3ncccc3n2)s1 | 10.4% (inactive) | – |
| NS(=O)(=O)c1ccc(Nc2cc(-c3ccc(O)c(F)c3)[nH]n2)cc1 | -17.6% (inactive) | – |
| Cc1ccc(Nc2ccnc(Nc3cccc(C(N)=O)c3)n2)cc1O | – | 1460 nM (active) |
| ON=C1CCc2cc(-c3nc(C4CCNCC4)[nH]c3-c3ccncc3)ccc21 | -26% (inactive) | – |
| CC(C)c1ccc(-c2cc(-c3cn[nH]c3-c3ccccn3)ccn2)cc1 | -93.4% (inactive) | – |
| FC(F)(F)c1cccc(Nc2nccc(-c3cnn4nc(-c5ccccc5)ccc34)n2)c1 | -11.3% (inactive) | – |
| CS(=O)(=O)c1ccc(Oc2nccc(-c3c(-c4ccc(F)cc4)ncn3C3CCNCC3)n2)cc1 | 7.12% (inactive) | – |

| Compound | activity change, negative = inhibition | Potency |
| --- | --- | --- |
| c1ccc(-c2nc3n(c2-c2ccc4c(c2)OCO4)CCC3)nc1 | -4.35% (inactive) | – |
| CCc1nccc2c1nc(-c1nonc1N)n2CC | 4.72% (inactive) | – |
| FC(F)(F)c1ccc(-c2nn3ncccc3c2-c2ccnc(Nc3ccc4c(c3)OCCO4)n2)cc1 | -13.8% (inactive) | – |
| COc1cc(Nc2ncc(-c3ccccc3)o2)cc(OC)c1 | – | 6510 nM (active) |
| CN1CCC(C(=O)Nc2n[nH]c3nc(-c4ccc(O)cc4)c(Br)cc23)CC1 | – | inactive |
| Cc1ccc2[nH]c(O)c(N=Nc3ccc(S(N)(=O)=O)cc3)c2c1 | -6.27% (inactive) | – |
| NS(=O)(=O)c1ccc(N=Nc2c(O)[nH]c3cccc(CCc4ccncc4)c23)cc1 | 7.91% (inactive) | – |
| COc1ccc(CNC(=O)c2ccc(-c3cc(-c4nnc(C)o4)ccc3C)cc2)cc1 | 8.91% (inactive) | – |
| COc1ccc2ncn(-c3cc(OC(C)c4ccccc4Cl)c(C(N)=O)s3)c2c1 (stereo not given) | 2.04% (inactive) | – |
| CCc1ccc(Oc2nccc(-c3c(-c4ccc(F)cc4)ncn3C3CCNCC3)n2)cc1 | 0.977% (inactive) | – |
| O=C1NC(=O)C(c2ccccc2Cl)=C1Nc1cccc(O)c1 | -8.83% (inactive) | – |
| COC(=O)Nc1nc2ccc(Oc3ccc(NC(=O)Nc4cccc(C(=O)O)c4)cc3)cc2[nH]1 | – | 116 nM (active) |
| COc1cc(Nc2nccc(-c3cnn4ncccc34)n2)cc(OC)c1 | -15.6% (inactive) | – |
| Nc1nccc(-c2c(-c3ccc(F)cc3)ncn2C2CCNCC2)n1 | 13.5% (inactive) | – |
| CCS(=O)(=O)c1ccc(OC)c(Nc2ncc(-c3cccc(F)c3)o2)c1 | 7.1% (inactive) | – |
| CCn1c(-c2nonc2N)nc2c(C#CC(C)(C)O)ncc(OC3CCNCC3)c21 | -0.275% (inactive) | – |
| c1ccc(Cc2nc3ccc(Nc4ncnc5ccccc45)cc3[nH]2)cc1 | – | 16300 nM (active) |
| COc1ccc(C2=C(N3CCc4ccccc43)C(=O)NC2=O)cc1 | -13.5% (inactive) | – |
| COc1cc2ncn(-c3cc(OCc4ccccc4C(F)(F)F)c(C(N)=O)s3)c2cc1OC | -6.98% (inactive) | – |
| CCn1c(-c2nonc2N)nc2cncc(C(=O)N3CCNCC3)c21 | 4.9% (inactive) | – |

From PubChem BioAssay AID652016 (National Center for Advancing Translational Sciences (NCATS), 2013)
